This is an account of results in PubChem BioAssay.

Test [1] can be described thus: P. berghei load reduction in hepatocytes – cell-based, HepG2, luciferase luminescence, HepG2 viability, primary screen (AID 624349; in the data active means parasite load remaining mostly below about 12%, no sharp cut-off; inactive means mostly above about 10%;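 further: 100% = mean of DMSO negative control wells on the same plate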). The conditions noted are these: P. berghei liver stage in HepG2, luciferase luminescence, concentration not given here; parasite load remaining: stronger effect = lower value; viability: measured here: HepG2 viability without parasites.
Test [2] is described as follows: signal quenchers or enhancers, Cy5 substrate/SSB – biochemical, NIH Clinical Collection, E. coli SSB, artefact control for HCV NS3 helicase inhibitor project (AID 743268; call rule not given here). The conditions noted are these: Cy5-oligo bound E. coli SSB, fluorescence interference.
Test [3] deals with Hepatitis C virus NS3 helicase. The test can be described thus: blockers of NS3h binding to DNA – biochemical, fluorescence polarization, NIH Clinical Collection, primary screen (AID 743270; call rule not given here). The following applies: NS3 helicase binding to Cy5-dT15 DNA, stronger effect = higher value, concentration not given here.
The target in test [4] is Single-stranded DNA-binding protein (Escherichia coli (strain K12)) (UniProt P0AGE0). The test can be described thus: SSB-ssDNA binding inhibitors – biochemical, fluorescence polarization, NIH Clinical Collection, counter-screen for HCV NS3 helicase inhibitor project (AID 743271; in the data active means inhibition above about 28%). The following applies: E. coli SSB-DNA binding, stronger effect = higher value, concentration not given here. For orientation: Fluorescence polarisation rises when a labelled molecule tumbles more slowly, as on binding a larger partner.

A short description of test [5]: compounds distorting NS3 helicase fluorescence signal – biochemical, NIH Clinical Collection, artefact control for HCV NS3 helicase inhibitor project (AID 743272; call rule not given here;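 further: HCV NS3 helicase with a Cy5 labelled single stranded DNA probe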). The conditions noted are these: fluorescence interference counterscreen, HCV NS3 helicase assay; stronger effect = lower value.
The nature of test [6]: viability loss with induced miR-34 in A549 – imaging, A549 dox-inducible miR-34, nuclei and caspase counts, primary screen (AID 1347080;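 active means compounds whose cell count with miR-34 switched on is under 0.7 times the count with it off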). The conditions noted are these: A549 miR-34 inducible, Hoechst nuclei count, 48 h.
The nature of test [7]: galactose survival enhancers in mitochondrial complex I cybrids – cell-based, galactose medium, ATP luminescence, primary screen (AID 1645843;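 active means z-score of at least 1.8 in each of two replicates, scored against plate mean and spread of sample wells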;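 further: positive z means more ATP and so rescue of galactose-driven cybrid death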). The conditions noted are these: complex I mutant cybrid cells, 72 h, stronger effect = higher value.
Test [8] relates to F380Y. The test can be described thus: BK channel mutant inhibitors and activators – cell-based, U2OS BacMam, thallium flux, beta subunits, selectivity assay, profiling panel (AID 1259406).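 Further: initial slope of Thallos dye fluorescence rise after thallium is added; log ratio against the mean of 0.3% DMSO vehicle wells on the same plate.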 The conditions noted are these: U2OS BacMam BK variants, at 30 µM.
Test [9] has as its system F380Y/beta1. The description is as above. The conditions noted are these: U2OS BacMam BK variants, at 30 µM.
For test [10], the system named is F380Y/beta2Delta. The test is described as above. The conditions noted are these: U2OS BacMam BK variants, at 30 µM.
Test [11] relates to F380Y/beta4. The test is described as above. The conditions noted are these: U2OS BacMam BK variants, at 30 µM.
Test [12] deals with Calcium-activated potassium channel subunit alpha-1 (Homo sapiens) + Leucine-rich repeat-containing protein 26 (Homo sapiens) (UniProt Q12791+Q2I0M4). The test is described as above. The following applies: U2OS BacMam BK variants, F380Y/Slo1WT/gamma1, at 30 µM.
Sequence of Calcium-activated potassium channel subunit alpha-1 (Homo sapiens) + Leucine-rich repeat-containing protein 26 (Homo sapiens) (Q2I0M4 whole entry, looked up, one chain of several): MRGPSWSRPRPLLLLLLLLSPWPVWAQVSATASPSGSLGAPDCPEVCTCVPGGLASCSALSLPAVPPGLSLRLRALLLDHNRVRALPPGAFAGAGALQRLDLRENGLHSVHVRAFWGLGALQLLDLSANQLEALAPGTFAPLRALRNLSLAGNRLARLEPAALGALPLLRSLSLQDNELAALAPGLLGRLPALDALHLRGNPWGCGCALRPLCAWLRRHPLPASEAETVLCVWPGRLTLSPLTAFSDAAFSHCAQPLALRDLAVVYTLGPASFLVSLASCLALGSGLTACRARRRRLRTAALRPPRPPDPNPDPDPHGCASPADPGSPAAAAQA
Test [13] has as its system R275C. Described as above. The following applies: U2OS BacMam BK variants, at 30 µM.
Test [14] concerns R275C/beta1. Described as above. The following applies: U2OS BacMam BK variants, at 30 µM.
Test [15] relates to R275C/beta2Delta. Described as above. The following applies: U2OS BacMam BK variants, at 30 µM.
Test [16] concerns R275C/beta4. The description is as above. The conditions noted are these: U2OS BacMam BK variants, at 30 µM.
Test [17] deals with R275C/Slo1WT/beta2. The description is as above. The following applies: U2OS BacMam BK variants, at 30 µM.
The nature of test [18]: MELAS cybrid and Rieske KO viability enhancers – cell-based, MELAS cybrids, Rieske KO mouse fibroblasts, CellTiter-Glo, primary screen (AID 1508586;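 active means mean z-score across replicates of 1.96 or higher in either the MELAS or the Rieske mutant cell line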;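 further: z relative to plate mean and SD of compound and empty wells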). The following applies: low glucose. A general note: Cellular ATP, detected with luciferase, serves as a proxy for viable cell number.
Where [19] appears, read: stronger effect = lower value, cell number ratio, induced over uninduced.
Where [20] appears, read: measured here: relative caspase fold change +Dox/-Dox.
Where [21] appears, read: measured here: total cells with miR-34 induction, stronger effect = lower value.
[22] abbreviates: measured here: total cells without miR-34 induction.
Setting [23] is: MELAS cybrid survival, CellTiter-Glo 48 h, stronger effect = higher value.
Setting [24] is: Rieske KO mouse fibroblast survival, CellTiter-Glo 72 h.

Where “and” joins values, the source holds several entries; their conditions need not be identical. Equal values may be shown once. Calls of active or inactive are those of the source.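 How the source made its calls, unless noted: active means thallium flux through the channel raised or lowered by more than 3 SD from vehicle-only wells, actives on both sides; inactive means the rest.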

On to `CN1CCN2c3ncccc3Cc3ccccc3[C@@H]2C1`, for which, in [1], the parasite load remaining is 60.5% (inactive). The compound also registered a viability in test [1] of 95.7%. Further, the fluorescence ratio in [2] was 1 (inactive); in [5], 1.01 (inactive). Besides, the figures for the inhibition in test [3] and in [4] were -1.36% (inactive) and 4.1% (inactive), respectively. Further, the fold change in test [6] (setting [19]) was 1.01 (inactive); in test [6] (setting [20]), 3.94. For the same compound, the values for the cell count in test [6] (setting [21]) and in test [6] (setting [22]) were 10600 and 10500, respectively. For the same compound, the z-score in test [7] was 0.765 (inactive). In addition, the log fold change Tl+ flux was 0.081 (inactive) in test [8]; 0.0391 (inactive) in [9]; 0.0643 (inactive) in test [10]; 0.0496 (inactive) in test [11]; -0.00307 (inactive) in test [12]; 0.0138 (inactive) in test [13]. The log fold change Tl+ flux is 0.0202 (inactive) in [14], 0.0645 (inactive) in test [15], 0.023 (inactive) in test [16] and -0.0289 (inactive) in test [17].

Consider `CO[C@H]1C=CO[C@@]2(C)Oc3c(C)c(O)c4c(O)c(c5c(c4c3C2=O)NC2(CCN(CC(C)C)CC2)N=5)=NC(=O)C(C)=CC=C[C@H](C)[C@H](O)[C@@H](C)[C@@H](O)[C@@H](C)[C@H](OC(C)=O)[C@@H]1C`, for which, in test [1], the parasite load remaining is 46.3% (inactive). Moreover, the viability in test [1] was found to be 56.4%. The log fold change Tl+ flux in test [8] is 0.00735 (inactive); in test [9], -0.0974 (active); in test [10] it was -0.052 (inactive); in [11], -0.0911 (inactive); in test [12], -0.0288 (inactive); in [13] it was -0.134 (active). In addition, the log fold change Tl+ flux in test [14] is 0.0366 (inactive); in [15], -0.0385 (inactive); in [16], 0.0214 (inactive); in [17], 0.0234 (inactive).

For `CC(=O)O[C@@]12CO[C@@H]1C[C@H](O)[C@@]1(C)C(=O)[C@H](O)C3=C(C)[C@@H](OC(=O)[C@H](O)[C@@H](NC(=O)OC(C)(C)C)c4ccccc4)C[C@](O)([C@@H](OC(=O)c4ccccc4)[C@H]21)C3(C)C`, the parasite load remaining in test [1] was 78.3% (inactive). In [1], the viability came out at 76.2%. Further, the fluorescence ratio in test [2] is 0.95 (inactive); in test [5] it was 0.93 (inactive). For the same compound, the figures for the inhibition in test [3] and in test [4] were 5.15% (inactive) and 9.14% (inactive), respectively. Moreover, the z-score was -2.05 (inactive) in test [18] (setting [23]) and 0.54 in [18] (setting [24]). For the same compound, the log fold change Tl+ flux in test [8] is -0.0323 (inactive); in test [9], -0.0744 (inactive); in test [10] it was -0.0313 (inactive); in test [11], -0.0802 (inactive); in test [12], -0.035 (inactive); in [13] it was -0.041 (inactive). The log fold change Tl+ flux is 0.104 (active) in test [14], 0.0412 (inactive) in [15], 0.0296 (inactive) in test [16] and 0.000404 (inactive) in test [17].

For the compound `CCN(CC)CCOc1ccc(C(=C(Cl)c2ccccc2)c2ccccc2)cc1`, in test [1], the parasite load remaining was -4.11% (inactive). Moreover, in test [1], the viability is 3.72%. Also, the values for the fluorescence ratio in [2] and in test [5] were 0.76 (active) and 0.97 (inactive), respectively. In addition, the inhibition in test [3] is -10.4% (inactive); in test [4], 0.29% (inactive). The fold change in test [6] (setting [19]) was 1.09 (inactive) and 0.932 (inactive); in test [6] (setting [20]) it was 2.63 and 0.76. In addition, the cell count in [6] (setting [21]) is 5020 and 7560; in test [6] (setting [22]) it was 4620 and 8110. In addition, the z-score is -0.453 (inactive) in [18] (setting [23]), -0.778 in test [18] (setting [24]) and -1.52 (inactive) in test [7]. Also, the log fold change Tl+ flux is 0.00267 (inactive) in [8]; -0.533 (active) in test [9]; 0.0152 (inactive) in test [10]; -0.059 (inactive) in test [11]; 0.0156 (inactive) in [13]; 0.0697 (inactive) in [14]. Moreover, the log fold change Tl+ flux was -0.00533 (inactive) in [15], 0.493 (active) in test [16] and -0.157 (active) in test [17].

Usually viability stands for a per cent measure of how many cells are alive, often set against a control. Usually inhibition stands for the relative decrease from the control value, in per cent.
